Screening data deposited in PubChem by National Center for Advancing Translational Sciences (NCATS).
Only a selection was taken, and hits are over-represented in it overall.
Methyltransferases = Primary Screen for Target Class Profiling of Small Molecule Inhibitors of Methyltransferases. calls only at 40 µM. 3.9% of 25,000 active. purified enzyme, MTase-Glo SAH luminescence; stronger effect = lower value; call rule not given here
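Each enzyme was reacted with SAM and its substrate, with compounds tested once at 40 uM; SAH formed was read by MTase-Glo luminescence.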
Calls only; – = inactive; + = active, no number; ! = not active in a repeat.

SMILES	Methyltransferases
N#C/C(=C\c1ccc(O)c(O)c1)C(=O)NCCCNC(=O)/C(C#N)=C/c1ccc(O)c(O)c1	+!
COc1cc(NC(=O)c2ccccn2)ccc1Cl	–
COc1ccccc1CN1C(=O)c2ccc(-c3ccco3)n2CC1(C)C(=O)NC1CCCC1 (stereo not given)	–
CC1(C)CCC2(C(=O)OC3OC(COC4OC(CO)C(O)C(O)C4O)C(O)C(O)C3O)CCC3(C)C(=CCC4C5(C)CCC(OC6OCC(O)C(O)C6O)C(C)(C)C5CCC43C)C2C1O (stereo not given)	–
C#Cc1cccc(Nc2nc3cc(C(=O)O)ccc3c3cncnc23)c1	–
O=C(NCCCc1ccccc1)c1ccc2c(=O)nc3c(-c4ccccc4)n[nH]n3c2c1	–
O=C1Nc2ccc(I)cc2/C1=C/c1cc(Br)c(O)c(Br)c1	+
CN1C(=O)CCCCC1C(=O)NCCN1CCCCC1 (stereo not given)	–
CN(CCN1CCCCCC1)C(=O)c1cc(COc2ccccc2)[nH]n1	–
CC1(C(=O)NC2CCCCCCC2)Cc2ccccc2C(=O)N1CCN1CCCCCC1 (stereo not given)	–
COC(=O)C1=COC(O[C@@H]2O[C@H](COC(=O)/C=C/c3ccc(O)cc3)[C@@H](O)[C@H](O)[C@H]2O)C2C(CO)=CCC12 (stereo not given in full)	–
Cc1cc2c(N3CCCC3)nc(N3CCCC3)nc2n1C	+
COC(=O)c1ccc(OC)cc1O[C@@H]1O[C@H](CO[C@@H]2OC[C@@H](O)[C@H](O)[C@H]2O)[C@@H](O)[C@H](O)[C@H]1O	–
CN1C(=O)c2cc(C(=O)NCCc3ccc(Cl)cc3)nn2CC1(C)C(=O)NC1CCCC1 (stereo not given)	–
COc1cccc(Cn2nc3n(CCC(C)C)c(=O)c4ccc(C(=O)NC(C)C)cc4n3c2=O)c1	–
C=Cc1ccc(Cn2nc3n(CCC(C)C)c(=O)c4ccc(C(=O)NC(C)CC)cc4n3c2=O)cc1 (stereo not given)	–
N#Cc1ccc(-c2cnc3[nH]cc(NC(=O)c4cccnc4)c3c2)cc1	+
O=C(Cn1c(=O)oc2cc(S(=O)(=O)NCc3ccccc3)ccc21)NCCCc1ccccc1	–
CCc1cccc(N2C(=O)c3ccc(-c4ccco4)n3CC2(C)C(=O)NC2CCCC2)c1 (stereo not given)	–
C/C=C(/C)C(=O)O[C@H]1C=C(CO)C(=O)[C@H](OC(=O)/C(C)=C/CO)[C@H]1C(C)C	+
CC1CCC(NC(=O)C2(C)Cn3c(cc4occc43)C(=O)N2Cc2ccco2)CC1 (stereo not given)	–
COc1cc2c(Oc3ccc(-c4cnc(Nc5ccc(F)cc5)n(C)c4=O)cc3F)ccnc2cc1OCCCN1CCOCC1	–
CCOCCCN1C(=O)c2cc3occc3n2CC1(C)C(=O)NC1CCCCCCC1 (stereo not given)	–
COc1cc2c(cc1OC)N1C(=O)C[C@]34C=CCN5CC[C@@H]2[C@@H](CC3)[C@]514	+
COc1ccc(CCNc2nc3c(S(=O)(=O)c4ccc(C)cc4)nnn3c3ccccc23)cc1OC	–
SMILES	Methyltransferases
COc1cc(C(CO)C(OC2OC(CO)C(O)C(O)C2O)c2ccc(O)c(OC)c2)ccc1O (stereo not given)	–
CCn1c2ccccc2c2cc(Nc3ccnc(NCCCN4CCOCC4)n3)ccc21	+
C[C@@H]1O[C@@H](O[C@H]2[C@H](OC(=O)[C@]34CCC(C)(C)C[C@H]3C3=CCC5[C@@]6(C)C[C@H](O)[C@H](O[C@@H]7O[C@H](CO)[C@@H](O)[C@H](O)[C@H]7O)[C@@](C)(CO)C6[C@H](O)C[C@@]5(C)[C@]3(C)CC4)OC[C@H](O)[C@@H]2O)[C@H](O)[C@H](O)[C@H]1O[C@@H]1OC[C@@H](O)[C@H](O[C@@H]2OC[C@](O)(CO)[C@H]2O)[C@H]1O (stereo not given in full)	–
COc1cccc(-c2[nH]cnc2-c2ccccc2)c1OCCCN(C)C	–
CC(C)c1cc2n(n1)CC(C)(C(=O)NC1CCCCC1)N(Cc1ccccc1Cl)C2=O (stereo not given)	–
O=C(/C=C/c1ccc(O)cc1)OC[C@H]1O[C@H](O[C@@]2(CO)O[C@@H](CO)[C@H](O)[C@H]2O)[C@H](O)[C@@H](O)[C@@H]1O	–
Cc1ccc2nc(CO[C@H]3CN(C4CCN(C)CC4)C[C@H]3F)[nH]c2c1	–
O=C(Nc1ccnc(NC(=O)C2CC2)c1)c1c(Cl)cccc1Cl	–
CN1C(=O)c2cc(C(=O)NCc3cccc(F)c3)nn2CC1(C)C(=O)NC1CCCC1 (stereo not given)	–
C=C(C(=O)O)[C@H]1C[C@]2(C)C(=O)CC[C@]23O[C@H]1C[C@@H]3C	+
COc1ccc(CNC(=O)C2(C)Cn3cnc(C(=O)NCc4ccc(F)cc4)c3C(=O)N2C2CC2)cc1 (stereo not given)	–
COc1ccc(CCO[C@@H]2O[C@H](CO[C@@H]3OC[C@H](O)[C@H](O)[C@H]3O)[C@@H](O)[C@H](O)[C@H]2O)cc1	+
O=C(CCc1nnc2n(Cc3ccccc3Cl)c(=O)c3ccccc3n12)NCc1ccc2c(c1)OCO2	–
CCOc1ccc(CN2C(=O)c3cc4sccc4n3CC2(C)C(=O)NC2CCC(C)CC2)cc1 (stereo not given)	–
Cc1ccc(C)c(-c2cc(C(F)(F)F)nn2-c2ccc(S(N)(=O)=O)cc2)c1	+
CSc1cccc(NC(=O)c2cc3n(n2)CC(C)(C(=O)NC2CCCCC2)N(C)C3=O)c1 (stereo not given)	–
O=C(Cn1c(=O)oc2cc(S(=O)(=O)NC3CCCC3)ccc21)NCc1ccc(F)cc1	–
O=C(NCc1cccnc1)c1ccc2c(=O)nc3c(-c4ccc(Cl)cc4)n[nH]n3c2c1	–
COc1ncccc1-c1cc2c(nc1OC)nc(CCc1ccccc1)n2C	–
C[C@@H]1O[C@@H](O[C@H]2[C@H](O)[C@@H](O)[C@H](OC[C@H]3O[C@@H](OC(=O)[C@]45CCC(C)(C)C[C@H]4C4=CCC6[C@@]7(C)C[C@H](O)[C@H](O[C@@H]8O[C@H](CO)[C@@H](O)[C@H](O)[C@H]8O)[C@@](C)(C(=O)O)C7CC[C@@]6(C)[C@]4(C)CC5)[C@H](O[C@@H]4O[C@H](CO)[C@@H](O)[C@H](O)[C@H]4O)[C@@H](O)[C@@H]3O)O[C@@H]2CO)[C@H](O)[C@H](O)[C@H]1O (stereo not given in full)	–
CC(C)OCCCn1c(=O)c2ccccc2n2c(CCC(=O)Nc3cccc(Cl)c3)nnc12	–
O=C1c2ccccc2C(=O)c2c1cccc2S(=O)(=O)Nc1ccc(Cl)cc1	+
Cc1ccc(CNC(=O)CSc2nnc3n(CCc4ccccc4)c(=O)c4ccccc4n23)cc1	–
C[C@@H]1O[C@@H](O[C@H]2[C@H](OC(=O)C34CCC(C)(C)CC3C3=CCC5C6(C)CC(O)C(O[C@@H]7O[C@H](CO)[C@@H](O)[C@H](O)[C@H]7O)C(C)(C(=O)O)C6CCC5(C)C3(CO)CC4)O[C@H](C)[C@H](O)[C@@H]2O)[C@H](O)[C@H](O)[C@H]1O[C@@H]1OC[C@@H](O)[C@H](O)[C@H]1O (stereo not given in full)	+
CN(C)C[C@H]1C[C@@H](CO)CN(C(=O)c2csc(Cc3ccccc3)n2)C1	–
SMILES	Methyltransferases
NCCc1ccc(O)c(O)c1	+
CCc1ccc(N2C(=O)c3c(C(=O)OC)ncn3CC2(C)C(=O)NC2CCCCCC2)cc1 (stereo not given)	–
COc1cccc(CN2C(=O)c3cc4ccccc4n3CC2(C)C(=O)NCCCOC(C)C)c1OC (stereo not given)	–
CC(C)CCn1c(=O)c2ccccc2n2c(SCC(=O)Nc3ccc(C(C)C)cc3)nnc12	–
CCOc1ccccc1CNC(=O)c1cc2n(n1)CC(C)(C(=O)NC1CCCC1)N(C)C2=O (stereo not given)	–
CCOC(=O)COc1cc2oc(=O)cc(-c3ccccc3)c2cc1Cl	–
CCCn1c(=O)c2ccccc2n2c(=O)n(CC(=O)c3ccc(F)cc3)nc12	–
CCOC(=O)c1cc2n(n1)CC(C)(C(=O)NCc1ccc(F)cc1)N(c1ccc(F)cc1)C2=O (stereo not given)	–
Cc1cccc(CN2CCCC(C(=O)Nc3cccc(-n4cccn4)c3)C2)n1 (stereo not given)	–
S=c1ssc2c1CCC2	+
CC(C)OCCCn1c(=O)c2ccccc2n2c(SCc3ccc(F)cc3Cl)nnc12	–
